Test results as given in ChEMBL document CHEMBL1157539, “Thousands of chemical starting points for antimalarial lead identification” (Nature, 2010).

Experiments:
Format in all cases: functional
[1] = system: Plasmodium falciparum; assay: GSK_TCMDC: Inhibition of Plasmodium falciparum 3D7 in whole red blood cells, using parasite LDH activity as an index of growth. Test compounds present at 2uM
[2] = system: Plasmodium falciparum; assay: GSK_TCMDC: Inhibition of Plasmodium falciparum Dd2 in whole red blood cells, using parasite LDH activity as an index of growth. Test compounds present at 2uM
[3] = system: HepG2; assay: GSK_TCMDC: Percent inhibition of human HepG2 cell line. Test compounds present at 10uM.

CN(C)Cc1cccc(-c2ccc(NC(=O)c3ccc4c(=O)n(CC5CCCO5)cnc4c3)cc2)c1 (stereo unspecified)
Inhibition [1]: 97%
Inhibition [2]: 14%
Inhibition [3]: 28%

Cc1cc(Nc2ccccc2)nc(Nc2ccccc2C)n1.Cl
Inhibition [1]: 85%
Inhibition [2]: 27%
Inhibition [3]: 8%

COc1cc2c(c(Cl)c1OC)CCN(C(=O)C(F)(F)F)CC2c1ccccc1 (stereo unspecified)
Inhibition [1]: 100%
Inhibition [2]: 100%
Inhibition [3]: 7%

COc1cc(-n2c(CN3CCCC3)nc3cc(-c4ccc(Cl)cc4)sc3c2=O)ccc1OCCN1CCCC1.O=C(O)C(F)(F)F
Inhibition [1]: 94%
Inhibition [2]: 90%
Inhibition [3]: 66%

COc1ccc(N2CCN(CCCCNC(=O)c3ccc(NC(=O)c4ccc(OC(F)(F)F)cc4)cc3)CC2)c(OC)c1
Inhibition [1]: 100%
Inhibition [2]: 90%
Inhibition [3]: 36%

CN(C)CCNCc1ncsc1-c1ccc2c(Nc3ccc(F)cc3Cl)ccnc2c1
Inhibition [1]: 100%
Inhibition [2]: 95%
Inhibition [3]: 0%

Cc1cc(C(=O)Nc2ccc(-c3nc4ccccc4[nH]3)cc2)ccc1[N+](=O)[O-]
Inhibition [1]: 100%
Inhibition [2]: 47%
Inhibition [3]: 55%

COc1cc2nc(N3CCN(c4cc(C)ccc4C)CC3)nc(N)c2cc1OC.Cl
Inhibition [1]: 98%
Inhibition [2]: 12%
Inhibition [3]: 66%

CN1c2ccccc2Sc2cc(CNCCSCCNCc3ccc4c(c3)Sc3ccccc3N4C)ccc21.Cl
Inhibition [1]: 84%
Inhibition [2]: 44%
Inhibition [3]: 58%

CCCc1nc2c(N3CCCN(C(=O)NC4CCCCC4)CC3)cccc2n1Cc1ccccn1
Inhibition [1]: 89%
Inhibition [2]: 10%
Inhibition [3]: 10%

CCNc1nc(OCC(F)(F)F)nc(N(c2ccccc2)c2ccccc2)n1
Inhibition [1]: 100%
Inhibition [2]: 83%
Inhibition [3]: 5%

COc1ccc2nc3cc(Cl)ccc3c(Nc3ccc(Sc4ccc(Nc5c6ccc(Cl)cc6nc6ccc(OC)cc56)cc4)cc3)c2c1.Cl
Inhibition [1]: 92%
Inhibition [2]: 94%
Inhibition [3]: 1%

CCOC(=O)c1cccc(NC(=O)Nc2cc(C)nc3ccccc23)c1
Inhibition [1]: 100%
Inhibition [2]: 90%
Inhibition [3]: 14%

CCn1ccc2c(N3CCCC3=O)cc(C(=O)N[C@@H](Cc3ccccc3)[C@H](O)CNC3CCCCC3)cc21
Inhibition [1]: 99%
Inhibition [2]: 98%
Inhibition [3]: 12%

CC(C)(C)c1ccc(NC(=O)c2cccc(CN3CCCN(Cc4cccc(O)c4)CC3)c2)cc1.O=C(O)C(F)(F)F
Inhibition [1]: 100%
Inhibition [2]: 69%
Inhibition [3]: 97%

C=CCOC(=O)N1CCC(CNCc2ccc(-c3cccc(-c4nc5ccccc5[nH]4)c3)cc2)C1.O=C(O)C(F)(F)F (stereo unspecified)
Inhibition [1]: 100%
Inhibition [2]: 50%
Inhibition [3]: 39%

COc1cc(NC(=O)c2sc(-c3ccc(Cl)cc3)cc2NC(=O)c2cccnc2)ccc1OCCN1CCCC1
Inhibition [1]: 94%
Inhibition [2]: 77%
Inhibition [3]: 38%

O=C(Nc1cc(C(F)(F)F)cc(C(F)(F)F)c1)c1cc(Cl)ccc1O [IMD-0354]
Inhibition [1]: 90%
Inhibition [2]: 98%
Inhibition [3]: 84%

Br.CCCCCCCCn1c2c(c(=N)c3c1CCC3)CCCC2
Inhibition [1]: 100%
Inhibition [2]: 100%
Inhibition [3]: 57%

O=C(NCc1ccc(C(=O)NCc2cccc3ccccc23)cc1)c1ccc(O)c(-c2ccc(Cl)c(Cl)c2)c1
Inhibition [1]: 100%
Inhibition [2]: 31%
Inhibition [3]: 0%

CC=CC(=O)N1CCN(c2nccc(-c3ccc(C(C)(C)C)cc3)n2)CC1
Inhibition [1]: 95%
Inhibition [2]: 70%
Inhibition [3]: 20%

O=C(Nc1cccc(CN2CCCN(Cc3ccc(O)cc3)CC2)c1)c1ccc2ccccc2n1.O=C(O)C(F)(F)F
Inhibition [1]: 90%
Inhibition [2]: 22%
Inhibition [3]: 13%

COc1ccc2nc3cc(Cl)ccc3c(NCCCCCCNc3c4ccc(Cl)cc4nc4ccc(OC)cc34)c2c1.Cl.Cl.Cl.Cl
Inhibition [1]: 96%
Inhibition [2]: 79%
Inhibition [3]: 20%

O=C(/C=C/c1ccc(Cl)c(Cl)c1)NCCCCCN1CCC(NC(=O)NC2CCCCCC2)CC1
Inhibition [1]: 99%
Inhibition [2]: 41%
Inhibition [3]: 15%

Cc1ccc2nc(C)cc(N/N=C/c3ccc([N+](=O)[O-])cc3)c2c1
Inhibition [1]: 100%
Inhibition [2]: 15%
Inhibition [3]: 10%

Cl.O=C(Nc1cccc(C2=NCCCN2)c1)Nc1cccc(C2=NCCCN2)c1
Inhibition [1]: 81%
Inhibition [2]: 70%
Inhibition [3]: 5%

Cc1ccc(-c2noc(COc3ccccc3C(=O)NC3CCCC3)n2)cc1
Inhibition [1]: 89%
Inhibition [2]: 92%
Inhibition [3]: 9%

COc1ccc(CNC2Cc3ccccc3C2)cc1-c1ccc(OC)c(S(=O)(=O)NCCN2CCCC2)c1.O=C(O)C(F)(F)F
Inhibition [1]: 100%
Inhibition [2]: 97%
Inhibition [3]: 31%

NS(=O)(=O)NCCCN1CCN(c2ccccc2)CC1
Inhibition [1]: 90%
Inhibition [2]: 73%
Inhibition [3]: 2%

COc1cccc2c(NN=Cc3cccc(Cl)c3)cc(C)nc12
Inhibition [1]: 100%
Inhibition [2]: 75%
Inhibition [3]: 3%

CCC1(CC)N=C(N)N=C(N)C1c1ccc(Cl)c(Cl)c1.Cl (stereo unspecified)
Inhibition [1]: 98%
Inhibition [2]: 20%
Inhibition [3]: 0%

Cc1cccc2nc(-c3cccc(-c4ccc(NC(=O)C5CCCO5)cc4)c3)[nH]c12 (stereo unspecified)
Inhibition [1]: 91%
Inhibition [2]: 13%
Inhibition [3]: 10%

CCc1cc(I)c2c(c1)C(NCCCNc1cc(=O)c3ccccc3[nH]1)CCN2.CS(=O)(=O)O (stereo unspecified)
Inhibition [1]: 89%
Inhibition [2]: 32%
Inhibition [3]: 19%

NC(=O)c1cc2nc(NC3CCC3)nc(Nc3cccc4[nH]ncc34)c2[nH]1.O=CO
Inhibition [1]: 100%
Inhibition [2]: 62%
Inhibition [3]: 9%

COc1ccc2nccc(N3CCN(CCNCc4ccc5c(n4)NC(=O)CS5)CC3)c2c1.Cl
Inhibition [1]: 97%
Inhibition [2]: 23%
Inhibition [3]: 18%

COc1ccc2c(=NN=Cc3ccccc3Cl)cc(C)[nH]c2c1
Inhibition [1]: 100%
Inhibition [2]: 99%
Inhibition [3]: 5%

N=C(N)NC(=O)Nc1cc(Cl)c(Cl)c(Br)c1
Inhibition [1]: 99%
Inhibition [2]: 99%
Inhibition [3]: 16%

COc1ccc(CNCCc2cccs2)cc1-c1ccc(OC)c(S(=O)(=O)NCCN2CCCC2)c1.O=C(O)C(F)(F)F
Inhibition [1]: 96%
Inhibition [2]: 19%
Inhibition [3]: 16%

Cc1nc(C(=O)N2CCCC[C@H]2CNC(=O)c2ccc(-c3ccc(N4CCCC4=O)cc3C)cc2)c(-c2ccc(F)cc2)s1
Inhibition [1]: 98%
Inhibition [2]: 94%
Inhibition [3]: 6%

CC[C@H](C)CNC(=O)c1cncc(-c2ccc(CN(C)C3CCN(C)CC3)cc2)c1.O=C(O)C(F)(F)F
Inhibition [1]: 100%
Inhibition [2]: 97%
Inhibition [3]: 0%

Cl.Clc1ccc2c(NCCc3ccccc3)ccnc2c1
Inhibition [1]: 93%
Inhibition [2]: 99%
Inhibition [3]: 31%

CN1CCC(c2nc(N)no2)C1.O=C(O)C(=O)O (stereo unspecified)
Inhibition [1]: 95%
Inhibition [2]: 2%
Inhibition [3]: 15%

C=CCOC(=O)N1CCC(CNCc2cccc(-c3cccc(-c4nc5cccc(C)c5[nH]4)c3)c2)C1.O=C(O)C(F)(F)F (stereo unspecified)
Inhibition [1]: 100%
Inhibition [2]: 69%
Inhibition [3]: 22%

CCCC(=O)Nc1ccc(OCCCN(Cc2cccc(C(F)(F)F)c2)c2ccc(C#N)c(C(F)(F)F)c2)cc1
Inhibition [1]: 90%
Inhibition [2]: 89%
Inhibition [3]: 0%

COc1cc(-c2nc(-c3ccncc3)c(-c3ccc4c(c3)CCC4=NO)[nH]2)ccc1OCCN1CCN(C)CC1.Cl
Inhibition [1]: 99%
Inhibition [2]: 77%
Inhibition [3]: 53%

Clc1cccc(C=NNc2nc(=Nc3ccccc3)[nH]c(=Nc3ccccc3)[nH]2)c1
Inhibition [1]: 92%
Inhibition [2]: 15%
Inhibition [3]: 0%

COc1ccc2nc(-c3ccccc3)cc(N/N=C/c3ccc([N+](=O)[O-])cc3)c2c1
Inhibition [1]: 100%
Inhibition [2]: 100%
Inhibition [3]: 89%

CCC(=O)c1c(C)n(-c2ncnc3c2nc(C)n3-c2ccc(C)cc2C)c2ccccc12
Inhibition [1]: 96%
Inhibition [2]: 78%
Inhibition [3]: 0%

CN1CCN(Cc2cccc(-c3ccc4c(Nc5ccc(Oc6cccnc6)cc5)ccnc4c3)c2)CC1
Inhibition [1]: 100%
Inhibition [2]: 100%
Inhibition [3]: 15%

COc1ccc2nccc([C@@H](O)CN3CCC(NCc4nc5ccccc5s4)CC3)c2c1.O=C(O)C(=O)O
Inhibition [1]: 93%
Inhibition [2]: 5%
Inhibition [3]: 8%

CN(CC1CCC(NC(=O)/C=C/c2ccc(Cl)c(Cl)c2)CC1)C1CCC(c2c[nH]c3ccccc23)CC1 (stereo unspecified)
Inhibition [1]: 99%
Inhibition [2]: 53%
Inhibition [3]: 53%

COc1ccc(CC2(CO)CCN(Cc3ccc(O)c(Cl)c3)CC2)cc1
Inhibition [1]: 98%
Inhibition [2]: 14%
Inhibition [3]: 0%

Cc1cc(NC(=O)NCCN2CCC(NS(=O)(=O)c3ccccc3F)CC2)c2ccccc2n1
Inhibition [1]: 81%
Inhibition [2]: 44%
Inhibition [3]: 0%

Nc1nc2ccc(S(=O)(=O)Nc3ccc(C(=O)N[C@@H](CCC(=O)O)C(=O)O)c(F)c3)cc2c(=O)[nH]1
Inhibition [1]: 97%
Inhibition [2]: 16%
Inhibition [3]: 37%

CC(CN(C)C)C(=O)Nc1cccc(-c2cccc(-c3nc4cc(F)ccc4[nH]3)c2)c1 (stereo unspecified)
Inhibition [1]: 100%
Inhibition [2]: 94%
Inhibition [3]: 29%

CN(c1ccc2c(c1)nc(NC(=O)C1(c3cc(F)ccc3F)CC1)n2C)c1ccnc(Nc2cccc(CS(C)(=O)=O)c2)n1.O=C(O)C(F)(F)F
Inhibition [1]: 89%
Inhibition [2]: 46%
Inhibition [3]: 42%

Cl.OCCNc1nc(Nc2ccccc2)nc2ccccc12
Inhibition [1]: 93%
Inhibition [2]: 61%
Inhibition [3]: 5%

Cc1ccccc1Nc1cc(Nc2ccccc2C)c2ccccc2n1
Inhibition [1]: 96%
Inhibition [2]: 93%
Inhibition [3]: 28%

Cc1ccc(OC2CCN(c3ccc(C(=O)NC4CC4)cn3)CC2)cc1
Inhibition [1]: 87%
Inhibition [2]: 75%
Inhibition [3]: 11%

CCCN(CCC)CCCN(CCCN(CCC)CCC)c1cc(C)nc(Nc2ccc3cc(Br)ccc3c2)n1.Cl
Inhibition [1]: 98%
Inhibition [2]: 99%
Inhibition [3]: 99%

CN1CCCN(Cc2ccc(-c3cccc(NC(=O)c4cccc(Cl)c4)c3)cc2)CC1.O=C(O)C(F)(F)F
Inhibition [1]: 100%
Inhibition [2]: 32%
Inhibition [3]: 33%

Cl.NC(=O)c1cccc(Nc2nccc(Nc3ccc4[nH]c(-c5ccccc5)cc4c3)n2)c1
Inhibition [1]: 100%
Inhibition [2]: 98%
Inhibition [3]: 28%
